Screening data: PubChem, National Center for Advancing Translational Sciences (NCATS)
TDP-43 tox inh: qHTS of TDP-43 Inhibitors: NCGC Sytravon Library Screen. hit rate 0.45% among 45,000. Potency, µM (top dose mostly 46.1 µM), actives largely listed as activators. yeast TDP-43 toxicity rescue, BacTiter-Glo growth, 24 h; active means well fitted activation curve with a large enough effect; further: 0% is about no effect; nearly all actives have a fitted effect of over 55% in size
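TDP-43-expressing yeast, pregrown in raffinose, seeded at OD600 0.02 in galactose medium with compound for 24 hr at 30 deg C. Growth read by BacTiter-Glo luminescence, so rescue of toxicity appears as activation.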
* = called active by the depositor; i = inactive. Many of the other results were omitted from the sample, so hits are more common in it than they were. Potency means the concentration at half of the fitted maximal effect.

SMILES | TDP-43 tox inh
CN(Cc1ccc(F)cc1)C(=O)C(c1ccccc1)c1ccccc1 | i
Cc1cc(NCc2ccccn2)n2ncc(-c3ccccc3)c2n1 | 8.91µM*
COc1ccccc1NC(=O)CN1C(=O)C(c2ccc(F)cc2)=NC1(C)C | i
CCOc1ccc(C(=O)Nc2ccc3oc(-c4ccc(C)cc4C)nc3c2)cc1Br | i
Cn1c(CCC(=O)OCC(=O)NCC(F)(F)F)nc(=O)c2ccccc21 | i
COc1ccc(NC(=O)c2cc(C3CCCCN3C(=O)c3ccc(NC(C)=O)cc3)on2)c(C)c1 (configuration not stated) | i
C(=N\n1cnnc1)/c1ccc(-c2ccccc2)cc1 | 11.2µM*
O=C(Nc1nccs1)c1ncc(Cl)c(Cl)c1Cl | i
COc1cccc(N2CCN(C(=O)c3ccc(CS(=O)c4ccc(C)cc4)o3)CC2)c1 (configuration not stated) | i
COc1ccccc1-c1cc2nc(NCCc3ccncc3)ccn2n1 | i
NC(=S)N/N=C/c1ccc(-c2ccc(Cl)c(Cl)c2)o1 | 11.2µM*
CCCN(CCC)c1ccc(C2N=C(N)Nc3nc4ccccc4n32)cc1 (configuration not stated) | i
COc1ccc(-c2csc(NC(=S)NC(=O)c3cccs3)n2)cc1OC | i
O=C(CSc1nc2cc(Cl)ccc2s1)NCc1ccc2c(c1)OCO2 | i
Cc1cc(Cl)ccc1OCC(=O)N(Cc1sccc1C)C1CCS(=O)(=O)C1 (configuration not stated) | i
COc1ccc(-c2csc3ncnc(N4CCN(CCO)CC4)c23)cc1 | i
COc1ccc(NC(=O)c2ccc(NC(=O)C3COc4ccccc4O3)cc2)c(OC)c1 (configuration not stated) | i
Cc1cccc(NC(=O)Cn2c(=O)n(CCCCCC(=O)NCc3ccc4c(c3)OCO4)c(=O)c3sccc32)c1 | i
COCCNC(=S)N/N=C(\C)c1cccc(C(F)(F)F)c1 | i
COc1ccc2c(c1)[nH]c1c(Cl)ncnc12 | 14.1µM*
NC(=O)c1cccc(-c2coc3c(C(=O)NC4CCCCC4)cccc23)c1 | i
COc1ccc(C(=O)c2oc3ccccc3c2NC(=O)COc2ccccc2)cc1 | i
O=C(/C=C/c1cccc([N+](=O)[O-])c1)NCCSCc1cccc(Cl)c1 | 12.6µM*
C#CCOc1c(Br)cc(/C=C2/C(=O)ON=C2C)cc1OC | i
CCOc1ccc(NC(=O)C2CCN(c3nnc(-n4c(C)ccc4C)s3)CC2)cc1 | i
SMILES | TDP-43 tox inh
COc1cc(CNCc2ccco2)cc(OC)c1O | i
CC(C)C(=O)Nc1c2c(nn1-c1ccc(F)cc1)CS(=O)(=O)C2 | i
Cc1ccc(-c2cc(C(=O)NCCc3ccccc3)c3c(-c4ccc(C)cc4)[nH]nc3n2)cc1 | i
CN(C)CCCNc1cc(C(C)(C)C)nc2c(-c3ccccc3)cnn12 | i
Cc1ccc(C)c(Cn2c(=O)n(CCCC(=O)NCc3ccc4c(c3)OCO4)c(=O)c3sccc32)c1 | i
O=C(NCc1ccc(F)c(F)c1)c1cccc2c(-c3cccnc3)coc12 | 10µM*
Cc1onc(-c2ccccc2)c1C(=O)N1CCN(S(=O)(=O)c2ccccc2Br)CC1 | i
CC(C)=CCN1CCN(Cc2cc(C(C)C)n[nH]2)CC1CCO (configuration not stated) | i
Cc1ccc(C(=O)N2CCN(S(=O)(=O)c3cc(Br)ccc3Br)CC2)o1 | 14.1µM*
CCOc1ccccc1NC(=O)c1ccccc1-c1ccccc1 | i
O=C(c1ccc2c(c1)N(Cc1ccc(F)cc1)C(=O)c1ccccc1S2(=O)=O)N1CCCCC1 | i
CCOC(=O)c1c(NC(C)=O)c2c3c(sc2n1Cc1nc(-c2ccccc2OCC)oc1C)CCCC3 | i
O=C(NCC1CC1)c1cccc2c(-c3ccc(F)c(F)c3)coc12 | 22.4µM*
CC(=O)c1cccc(-c2ccnc3c2CC(C(=O)Nc2cccc(OC(F)(F)F)c2)O3)c1 (configuration not stated) | 22.4µM*
Cc1cc(F)ccc1NCc1ccccc1[N+](=O)[O-] | i
Cc1ccc(/C=C/C(=O)OCn2nnc3ccccc3c2=O)o1 | 14.1µM*
CC(=O)NC(CC(=O)Nc1ccc2c(c1)OCCO2)c1ccccc1 (configuration not stated) | i
NC(=O)c1cc(C(=O)c2cccc(Cl)c2Cl)c[nH]1 | i
O=C(O)C(NS(=O)(=O)c1ccc(F)cc1)c1ccccc1 (configuration not stated) | i
CCn1c(C)nc2cc(C(=O)N/N=C/c3cccc(OC)c3O)ccc21 | i
Cc1nc2ccccc2nc1OCC(=O)NCC(F)(F)F | i
COc1ccc(-c2nc(CNS(=O)(=O)c3ccc(F)cc3)cs2)cc1 | i
COc1ccc(C)cc1NC(=O)CCN1CC(C)OC(C)C1 (configuration not stated) | i
COc1ccc(NCc2ccc([N+](=O)[O-])s2)c(OC)c1 | 12.6µM*
CC(C1CC2CCC1C2)n1c(-c2cccs2)n[nH]c1=S (configuration not stated) | 14.1µM*
COc1cc(OC)cc(C(=O)N2CCC(N3CCN(c4ccccc4OC)CC3)CC2)c1 | i
COc1cc(NC(=O)CN2C(=O)C(c3ccc(C)cc3)=NC23CCCCC3)cc(OC)c1 | i
